Results filed as inconclusive are left out. Activity calls are given as the source filed them. Calls follow the shape of the dose curve; as a rule, active = well fitted inhibition curve with a large enough effect; inconclusive = small, poorly fitted or top-dose-only effect; inactive = flat fitted curve, though single readings scatter.
Biological target: Dual specificity tyrosine-phosphorylation-regulated kinase 1A (Homo sapiens) (UniProt Q13627)
Experiment: Confirmation Assay for Inhibitors of Dyrk1a (Kinase-Glo Assay): KU probe
Conditions: Kinase-Glo ATP luminescence; series mostly up to 76.9 µM
Outline: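 Recombinant human Dyrk1A (5 nM) was incubated with 8 uM DYRKtide and 2 uM ATP in Tris-HCl pH 7.5 with MgCl2, EGTA, cysteine and Triton X-100 for 2 h at room temperature; residual ATP was measured by Kinase-Glo luminescence.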

Potency, active:
c1nc(NCCc2cnc[nH]2)c2cc(-c3ccc4c(c3)OCO4)ccc2n1 328 nM
c1cncc(CNc2nccc(-c3ccc4cn[nH]c4c3)n2)c1 207 nM
CN(CC1CCCCO1)c1ncnc2ccc(-c3ccc4c(c3)OCO4)cc12 (stereo not given) 207 nM
CC(=O)c1ccc(-c2ccc3ncnc(NCc4ccc(C)o4)c3c2)o1 1640 nM
Cc1c(-c2ccnc(NCc3cccnc3)n2)sc(=O)n1C 146 nM

Reference: PubChem BioAssay AID624093 (National Center for Advancing Translational Sciences (NCATS), 2012)
